A selection: hits, their analogues and other compounds. The true share with any hit is near 2.3%.
Tau fluor counter – Counterscreen qHTS for Inhibitors of Tau Fibril Formation, Fluorescence Polarization; tau K18 P301L Alexa594 fluorescence, heparin fibrillization; Potency, µM (top dose mostly 57.7 µM), inactives show top-dose activity change, negative = decrease; 280,000 compounds, 0.93% hits; further: potency means the concentration at half of the fitted maximal effect; nearly all actives have a fitted effect of over 55% in size
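Human K18 P301L tau (15 uM unlabeled plus 0.24 uM Alexa 594-labeled, final) in 100 mM sodium acetate pH 7 was mixed with compound and 20 uM heparin and incubated 6 hr at 37 C.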
USP1 inh – Inhibitors of USP1/UAF1: Primary Screen | recombinant USP1/UAF1, Ub-Rhodamine cleavage fluorescence | Potency, µM (titrated, usually from 57.1 µM), for the others: top-dose activity change, negative = inhibition, actives largely listed as inhibitors | 390,000 compounds, 0.23% hits | AID 743255, 2014; further: potency means the concentration at half of the fitted maximal effect; nearly all actives have a fitted effect of over 60% in size
Target sequence (O94782 whole entry, looked up): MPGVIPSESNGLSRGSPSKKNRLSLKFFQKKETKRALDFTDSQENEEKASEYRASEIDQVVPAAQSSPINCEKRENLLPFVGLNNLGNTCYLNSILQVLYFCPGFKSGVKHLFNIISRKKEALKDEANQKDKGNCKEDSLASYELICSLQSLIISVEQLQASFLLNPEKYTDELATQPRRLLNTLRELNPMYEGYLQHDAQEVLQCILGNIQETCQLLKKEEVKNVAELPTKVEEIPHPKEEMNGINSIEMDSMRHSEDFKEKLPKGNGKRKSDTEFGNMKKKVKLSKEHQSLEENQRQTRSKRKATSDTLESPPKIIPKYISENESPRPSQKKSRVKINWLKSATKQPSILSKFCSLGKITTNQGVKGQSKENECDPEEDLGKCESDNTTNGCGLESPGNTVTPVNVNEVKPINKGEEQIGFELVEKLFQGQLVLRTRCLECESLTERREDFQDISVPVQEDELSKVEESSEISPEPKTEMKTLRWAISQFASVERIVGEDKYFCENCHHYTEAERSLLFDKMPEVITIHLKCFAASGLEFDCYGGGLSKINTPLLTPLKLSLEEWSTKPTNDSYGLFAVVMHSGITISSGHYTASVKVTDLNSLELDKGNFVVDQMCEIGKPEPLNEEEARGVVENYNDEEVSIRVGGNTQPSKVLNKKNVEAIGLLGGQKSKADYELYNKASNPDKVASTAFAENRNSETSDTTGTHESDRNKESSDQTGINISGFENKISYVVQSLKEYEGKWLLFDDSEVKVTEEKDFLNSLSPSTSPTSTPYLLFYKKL
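USP1/UAF1 complex at 1 nM was preincubated with compound for 15 min at room temperature, then Ub-Rho substrate (150nM final) was added. Fluorescence (480/540 nm) was read kinetically, 6 reads every 60 seconds.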
FBPA coupling cs – qHTS Assay for Inhibitors of Fructose-1,6-bisphosphate Aldolase from Giardia Lamblia: Coupling assay counterscreen | coupling enzyme system counterscreen, AmpLite Red fluorescence | activity change, negative = inhibition, % at 58.2 µM, hits read low | 290,000 compounds, 0.67% hits | AID 2472, 2010; in the data active means activity change below about -30%
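First, compound is pin-transferred into glyceraldehyde-3-phosphate coupling-enzyme reagent at 57.5 uM final and held 10 min at RT. Next, substrate, coupling system and AmpLite Red are added. After 20 min RT, fluorescence (525/598 nm) is read.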
Tau fibril ThT – qHTS for Inhibitors of Tau Fibril Formation, Thioflavin T Binding | Potency, µM (highest dose often 57.4 µM), for the others: at the top dose activity, negative = inhibition, most hits filed as inhibitors | Microtubule-associated protein tau (Homo sapiens), P10636 | recombinant tau K18 P301L (four-repeat tau fragment), heparin-induced fibrillization, ThT fluorescence | AID 1460, 2008 | 270,000 compounds, 2.1% hits; further: potency means the concentration at half of the fitted maximal effect; nearly all actives have a fitted effect of over 55% in size
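Heparin-induced fibrillization of the P301L-mutant K18 repeat-domain fragment of human tau was followed by ThT binding in quantitative high-throughput format.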
Tau fibril FP – qHTS for Inhibitors of Tau Fibril Formation, Fluorescence Polarization. K18 P301L tau heparin fibrillization, Alexa594 FP, 6 h. Potency, µM (series often up to 57.7 µM), for the others: top-dose activity, negative = inhibition, usual class: inhibitors. 280,000 compounds, 0.39% hits. AID 1468, 2008; further: potency means the concentration at half of the fitted maximal effect; nearly all actives have a fitted effect of over 55% in size
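Read-out: fluorescence polarization of Alexa 594-labeled tau (0.24 uM), 555 nm excitation, 632 nm emission. Mixtures held 15 uM unlabeled K18 P301L, compound and 20 uM heparin, pH 7 acetate buffer, incubated 6 hr at 37 C.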
* hit, by the source's call; ? = inconclusive; . = no result shown; + = active, no number; ! = not active in a repeat; [ ] = remark or other dose. Unless noted, the call rests on the fitted dose curve; in most records, active means well fitted curve in the direction sought with a large enough effect; inconclusive means small, poorly fitted or top-dose-only effect, or another doubt; inactive means no such curve, though single readings can be large; an effect the other way counts as inactive or inconclusive. On the % scale 0 is the no-effect control and ±100 the full control effect.

SMILES | Tau fluor counter | USP1 inh | FBPA coupling cs | Tau fibril ThT | Tau fibril FP
Cc1nc2cnc(N3CCOCC3)nc2n(CCc2ccccc2)c1=O | . | . | 2 | . | .
COc1cc(CNc2ccc(N3CCOCC3)cc2)cc(Br)c1OC | -18% | -15% | 0 | ? | 1%
O=C1NN(c2ccc(F)c(Cl)c2)C(=O)/C1=C\c1cccc(OC(=O)c2cccs2)c1 | ? | ? | 9 | 20µM* | -11%
Cc1ccc(Nc2nnc(SCC(=O)Nc3cccc(S(=O)(=O)N4CCCCC4)c3)s2)cc1 | 7.9µM*[quencher] | 1% | -3 | -1% | -13%
Clc1ccc(-c2nc3ccccn3c2Nc2ccc3c(c2)OCCO3)s1 | 6.3µM*[quencher] | -13% | . | ? | 11%
c1ccc2c(c1)CCN(C1=Nc3cccc4cccc1c34)C2 | -14% | ? | -25 | 16µM* | -14%
NC(=O)CC(NC(=O)Cc1cccc2ccccc12)c1ccc(N2CCc3ccccc3C2)c([N+](=O)[O-])c1 (stereo not drawn) | ? | -29% | -3 | 11µM* | -2%
CCOc1ccc(-n2c(=O)c3c(C)c(C)sc3n(CC(=O)NCCc3ccccc3)c2=O)cc1 | 3% | ? | . | 8% | -8%
COc1cccc(CNc2ccc(N3CCC(C)CC3)cc2)c1OC | ? | -13% | -11 | 18µM* | ?
N#CC(C#N)=C1C(=O)N(CCN2CCCCC2)c2ccccc21 | -18% | -19% | -6 | . | ?
Cc1cccc(CN2C(=O)c3ccccc3Sc3ccc(C(=O)N4CCCC4)cc32)c1 | -9% | -23% | . | -15% | 9%
COc1ccccc1CN(C)C(=O)COC(=O)c1c(C)noc1C | . | 0% | . | . | .
Cc1nnc(NC(=O)CCN2C(=O)/C(=C\c3ccccc3)SC2=S)s1 | -8% | -20% | 1 | ? | -10%
O=C(COc1ncnc2ccccc12)NCC1CCCO1 (stereo not drawn) | 13% | -19% | -2 | 9% | 5%
CC1=CC(C)(C)n2c(O)c(N=N)c3c(C)c(C)cc1c32 | ? | ? | 0 | 25µM* | -15%
CCOC(=O)c1c(N)sc(N)c1C(=O)OCC | ? | -21% | -14 | 14µM* | ?
CC(=O)N1CC=C2C(C#N)=C(N)C(C#N)(C#N)C(CCc3ccccc3)C2C1 (stereo not drawn) | -13% | -22% | -2 | ? | -20%
COc1cc(CNc2ncnc3c2[nH]c2ccc(C)cc23)cc(OC)c1 | 16µM*[quencher] | -7% | -2 | 13% | 15%
O=C1OC(NC(=O)c2ccccc2)C(n2cc(CO)nn2)=C1Cl (stereo not drawn) | -23% | -19% | -1 | 7.1µM* | ?
CCOc1ccc2oc(=O)cc(CN3CCN(C(=O)c4ccc(Cl)cc4)CC3)c2c1 | 3% | -11% | . | -2% | 4%
Cc1cc(Nc2cccc(F)c2)nc(NCc2ccccc2)n1 | 16µM*[quencher] | -10% | -6 | 0% | ?
COc1cc(/C=C2/SC(=S)N(Cc3ccccc3)C2=O)cc(Cl)c1O | . | -33% | 13 | . | .
C[n+]1cc2c3c(ccc2c2ccc4cc5c(cc4c21)OCO5)OCO3 | 18µM*[quencher] | . | -43*! | 28µM* | ?
CCOc1ccc(/C=C/C(=O)Nc2sc3c(c2C(=O)OC)C(C(=O)OC)CC3)cc1 (stereo not drawn) | ? | ? | . | 3.2µM* | ?
Oc1[nH]c2ccccc2c1N=NC(=S)NCCc1ccccc1 | 13µM*[quencher] | -12% | -2 | 14µM* | ?
SMILES | Tau fluor counter | USP1 inh | FBPA coupling cs | Tau fibril ThT | Tau fibril FP
CCN(CC)C(=O)c1sc2nc(-c3cccs3)cc(-c3ccc(Cl)cc3)c2c1N | -16% | 28µM* | 4 | ? | 1%
COc1ccc(NC(=O)/C(C#N)=C\C=C\c2ccco2)cc1 | -9% | -2% | -4 | 2.5µM* | 13%
O=C1CN(/N=C/c2ccc(-c3ccc([N+](=O)[O-])cc3)o2)C(=O)N1 | -12% | . | . | 10µM* | -11%
N#Cc1cc2[nH]c3ccccc3c2[n+](-c2ccc([N+](=O)[O-])cc2)c1N | -14% | -21% | 1 | -12% | 8%
O=C(Nc1cccc(Cl)c1)c1c(NC(=O)C(F)(F)F)sc2c1CCCC2 | ? | ? | . | 10µM* | ?
O=c1[nH]c(Nc2ccccc2)cc2ccccc12 | -24% | 2.5µM* | -6 | ? | -9%
CC1=NN(c2nc(-c3ccc(C)cc3)cs2)C(=O)C1N=Nc1ccc(C(N)=O)cc1 (stereo not drawn) | ? | -9% | 0 | 2.8µM* | 6%
COCCN(CCOC)Cc1c(O)ccc2c1O/C(=C\c1ccc(C)o1)C2=O | . | 32µM* | -15 | . | .
COc1ccc(-c2cn3nc(N4CCCC(C(=O)Nc5cc(C)ccc5C)C4)sc3n2)cc1 (stereo not drawn) | -22% | ? | . | ? | 9%
CCO[C@H](c1cc(OC)cc([N+](=O)[O-])c1OC)[C@H](C)/C=C\CC(=O)OC | -9%[11.6 µM] | . | 5 | -5%[11.5 µM] | -12%[11.6 µM]
Cc1ccc(-n2nnnc2SC(C(=O)c2c[nH]c3ccccc23)c2ccccc2)cc1 (stereo not drawn) | ? | 8% | 4 | 17% | 11µM*
O=C1CCCC2=C1C(c1cccc(O)c1)C1=C(N2)c2ccccc2C1=O (stereo not drawn) | -20% | -21% | -8 | ? | 2%
O=[N+]([O-])c1ccc(-c2cnc[nH]2)cc1 | -16% | -1% | -2 | ? | -7%
CCOC(=O)C1=C(COC(=O)CC(C)c2ccccc2)NC(=O)NC1C (stereo not drawn) | . | -23% | . | . | .
O=Cc1c(-[n+]2ccccc2)nc([O-])n1-c1ccccc1 | -3% | -13% | 2 | -2% | -8%
CCCCN(CCCC)C(=O)c1cc(Cl)ccc1[N+](=O)[O-] | -19% | 1% | 3 | -4% | -1%
O=C(NCc1ccccn1)C1(C(F)(F)F)C/C(=C\Cc2ccccc2)CCCO1 (stereo not drawn) | . | . | 3 | . | .
COc1ccccc1/C=N/NC(=O)CCSc1ccccc1 | -15% | -24% | -33* | -11% | 2%
CC(=O)N1CCc2c(sc3c2c(=O)n(-c2ccc(C)cc2)c(=O)n3Cc2c(F)cccc2Cl)C1 | 2% | -7% | . | 8% | -10%
CN1c2ccccc2C(=O)/C(=C\Nc2ccc(F)cc2F)S1(=O)=O | -17% | -25% | 0 | -16% | -3%
O=C(Nc1cccc(S(=O)(=O)Nc2ccc(Cl)cc2)c1)c1cc2c(s1)CCCC2 | ? | -19% | 2 | 6% | 14µM*
CN(C)CCNC(=S)Nc1ccc(-c2nc3ccccc3[nH]2)cc1 | -9% | -20% | 0 | 8% | 5%
Cc1ccc(C)c(OC(=O)CSc2nnc(CNC(=O)c3ccccc3)o2)c1 | -3% | 2% | . | -2% | -1%
COc1ccccc1Nc1nc(-c2sc(NC(=O)c3ccco3)nc2C)cs1 | ? | -17% | -5 | 3.5µM* | 11%
Cc1ccc(-c2nc(N=Nc3ccc(O)cc3)n[nH]2)cc1 | -27% | 3% | -8 | 2.5µM* | -2%
CCN1CCc2nc3sc(C(=O)c4ccccc4)c(N)c3cc2C1 | 16µM*[quencher] | -23% | . | 8.9µM* | -12%

High-throughput results deposited in PubChem BioAssay by National Center for Advancing Translational Sciences (NCATS).
